From PubChem BioAssay (NCATS)
Inconclusive results are not listed. Where a call stands in place of a potency, no number is given. Values without a mark were called inactive. Activity calls are given as the source filed them. The call rests on the fitted dose curve; in most records, active means well fitted curve in the direction sought with a large enough effect; inconclusive means small, poorly fitted or top-dose-only effect, or another doubt; inactive means no such curve, though single readings can be large; an effect the other way counts as inactive or inconclusive.

Assays:
Furin (Homo sapiens) = Furin (Homo sapiens) (UniProt P09958); experiment: Furin counterscreen qHTS for Zika virus inhibitors (AID 1347149); further: nearly all actives have a fitted effect of over 70% in size; further: potency means the concentration at half of the fitted maximal effect
Chain of Furin (Homo sapiens) (P09958 whole entry, looked up): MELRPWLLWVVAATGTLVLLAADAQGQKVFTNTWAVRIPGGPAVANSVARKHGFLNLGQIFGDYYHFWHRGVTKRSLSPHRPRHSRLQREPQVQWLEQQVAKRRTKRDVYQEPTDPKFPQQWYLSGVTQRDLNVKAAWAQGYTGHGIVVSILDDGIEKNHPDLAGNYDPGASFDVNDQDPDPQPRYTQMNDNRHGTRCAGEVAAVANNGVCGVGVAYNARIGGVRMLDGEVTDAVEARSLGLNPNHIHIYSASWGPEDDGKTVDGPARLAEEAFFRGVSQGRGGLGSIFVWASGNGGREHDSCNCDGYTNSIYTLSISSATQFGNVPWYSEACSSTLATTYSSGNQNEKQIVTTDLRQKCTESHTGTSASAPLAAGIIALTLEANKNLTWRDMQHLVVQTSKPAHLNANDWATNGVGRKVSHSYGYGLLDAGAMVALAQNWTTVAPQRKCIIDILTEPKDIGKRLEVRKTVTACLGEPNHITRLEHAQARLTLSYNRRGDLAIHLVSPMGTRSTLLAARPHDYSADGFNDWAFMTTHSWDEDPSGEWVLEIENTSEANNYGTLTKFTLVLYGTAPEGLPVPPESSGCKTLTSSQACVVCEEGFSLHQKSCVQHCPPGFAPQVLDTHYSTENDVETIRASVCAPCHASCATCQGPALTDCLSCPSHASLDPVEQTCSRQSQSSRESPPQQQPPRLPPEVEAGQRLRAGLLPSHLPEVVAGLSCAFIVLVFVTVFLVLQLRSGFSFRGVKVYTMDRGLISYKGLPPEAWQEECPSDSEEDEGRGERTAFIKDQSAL
Outline: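 Fluorogenic cleavage of BOC-RVRR-AMC (2 microM final, Km ~15 µM) was monitored (ex 340, em 450 nm) at 37C after 15 min RT preincubation of 5 nM furin with compounds in HEPES pH 7.0 buffer with CaCl2 and Triton X-100. Percent inhibition was fitted to a 4-parameter Hill curve.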

[1] = Confirmatory screen GU Rhodamine qHTS for Zika virus inhibitors qHTS (AID 1347157); further: nearly all actives have a fitted effect of over 70% in size
Outline: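 A qHTS format was used, with compound concentrations ranging up to 114 microM. Each compound was preincubated with 25 nM NS2B-NS3 protease, and the substrate was then added at 1.5 microM. Curves were fitted with a 4-parameter Hill model.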

[2] = Confirmatory screen NINDS Rhodamine qHTS for Zika virus inhibitors (AID 1347161);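 further: purified Zika NS2B-NS3 protease with linked NS2B cofactor domain and Rhodamine110 peptide substrate; series mostly up to about 110 µM; nearly all actives have a fitted effect of over 60% in size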
Outline: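 Percent inhibition, normalized to uninhibited and enzyme-free controls, is fitted to a 4-parameter Hill equation. Fluorescence change comes from a 15-min cleavage of 1.5 microM bis-peptide Rhodamine110 substrate by 25 nM linked NS2B-NS3 at room temperature.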

[3] = Tertiary RLuc qRT-PCR qHTS assay for Zika virus inhibitors (AID 1347169); further: top concentration of the series differs between compounds; nearly all actives have a fitted effect of over 55% in size
Outline: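 Orthogonal cell-based readout: luminescence measured 1-1.5 hrs after adding live-cell Renilla substrate to Vero cells that had been infected with ZIKV-RLuc (MOI 1-2) post-compound, incubated 48-72 hrs at 37 degrees C.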

[4] = molecular target: Calcium and integrin-binding protein 1 (Homo sapiens) (UniProt Q99828); experiment: Primary qHTS for Identification of Calcium Integrin Binding Protein 1 (CIB1) Competitor (AID 1508620);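 further: GST tagged CIB1 binding a fluorescein labelled alphaIIb integrin peptide tracer; top concentration of the series differs between compounds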
Chain of Calcium and integrin-binding protein 1 (Homo sapiens) (Q99828 whole entry, looked up): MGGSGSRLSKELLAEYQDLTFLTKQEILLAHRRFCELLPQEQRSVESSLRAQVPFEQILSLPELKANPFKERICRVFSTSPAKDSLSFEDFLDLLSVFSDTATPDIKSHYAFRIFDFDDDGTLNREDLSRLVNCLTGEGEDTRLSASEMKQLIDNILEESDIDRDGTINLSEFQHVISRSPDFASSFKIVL
Outline: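 CIB1-GST (1 uM final) and compound incubated 15 min at room temperature before adding FITC-alphaIIb peptide tracer (100 nM final). Competition for binding read by fluorescence polarization (ex 480, em 540) after another 15 min at room temperature.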

Row | SMILES | Potency (Furin (Homo sapiens)) | Potency [1] | Potency [2] | Potency [3] | outcome [4]
1 | O=C(CNC(=O)c1ccc(Cl)cc1)OCc1cc(=O)n2nc(C3CCCCC3)sc2n1 | inactive | inactive | inactive | inactive | 
2 | O=C(OCC#CCSc1nnc(-c2cccc3ccccc23)o1)c1ccc(OC(F)F)cc1 | 41.8 µM (active) | inactive | inactive |  | inactive
3 | O=C(CNC(=O)c1ccccc1)OC(C(=O)Nc1cc(C(F)(F)F)ccc1Cl)c1ccccc1 (configuration not stated) | inactive | inactive | inactive | inactive | 
4 | O=C(OCC#CCSc1nnc(-c2cccc3ccccc23)o1)c1cc(F)c(F)c(F)c1 | 46.9 µM (active) | inactive | inactive | inactive | inactive
5 | CC(C)OC(=O)c1ccc(NC(=O)CSc2nc(-c3cccs3)cc(C(F)(F)F)n2)cc1 | 52.7 µM (active) | inactive | inactive | inactive | 
6 | CCOc1ccc(C(=O)Nc2ccccc2C(=O)OCc2cc(=O)n3nc(C4CC4)sc3n2)cc1 | inactive | inactive | inactive | inactive | 
7 | COC(=O)c1ccc(C(=O)Nc2ccc(-c3nc4cc(NC(=O)c5ccc(C(=O)OC)cc5)ccc4o3)cc2)cc1 | inactive | inactive | inactive | inactive | 
8 | O=C(Nc1cccc(C(=O)OCc2cc(=O)n3c4c(sc3n2)CCCC4)c1)c1ccc(Cl)cc1 | 52.7 µM (active) | inactive | inactive | inactive | 
9 | CC(C)c1nn2c(=O)cc(COC(=O)c3ccc(NC(=O)COc4ccccc4)cc3)nc2s1 | inactive | inactive | inactive | inactive | 
10 | O=S(=O)(Nc1ccc(O)c(NS(=O)(=O)c2ccccc2)c1)c1ccccc1 | inactive | inactive | inactive | inactive | inactive
